Active and inactive are the calls of the source.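 How the source made its calls, unless noted: active means visual image review flags a hit and inhibition of aggregation exceeds 20%; inconclusive means visual hit but inhibition at or below 20%; inactive means no hit on visual image review.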
How the values were obtained:
[1] = inhibitors of TNFa-induced NFkB p65 translocation, primary screen, imaging, HUVEC, MLSMR starter and 10KST1 sets (AID 438;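 active means inhibition above 20% together with a positive visual image hit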;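 further: compound added about 3h40 before a 20 min TNFalpha stimulation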;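 on inhibition: signal is the nuclear over cytoplasmic p65 intensity ratio per well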); settings: HUVEC TNFa-induced p65 nuclear translocation; cell count: measured here: nuclei count (cytotoxicity indicator), at 2.08 µM; inhibition: at 2 µM, stronger effect = higher value, 0% TNFa-plus-vehicle, 100% no-TNFa wells
[2] = reduction of polyQ htt aggregates in cells – imaging, exon1htt(103Q)mCFP cells, high-content imaging, primary screen (AID 483); settings: exon1htt(103Q)mCFP cell line, aggregate imaging, at 2 µM; inhibition of aggregation: stronger effect = higher value; nuclei count: measured here: cell count, toxicity;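 further: compound exposure lasted 3 days before fixation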;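 on nuclei count: percent of the per-plate median nuclei count of sample wells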
[3] = endothelial E-selectin expression blockers – imaging, HUVEC, immunofluorescence, MLSMR starter and 10KST1 sets, primary screen (AID 487;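 active means visually confirmed hit in the image check and inhibition above 20%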;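 on inhibition: signal is fraction of cell area covered by stained E-selectin grains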;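 on nuclei count: 100% = median nuclei count of all wells on the same plate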); settings: HUVEC TNFalpha-induced E-selectin immunofluorescence imaging, at 2 µM; inhibition: stronger effect = higher value; nuclei count: measured here: cell number, toxicity
[4] = molecular target: Voltage-gated potassium channel subunit beta-2 (Rattus norvegicus) (UniProt P62483); test: inhibitors of rat Kvbeta2 reductase activity – biochemical, NADPH fluorescence, primary screen (AID 622;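 active means fluorescence slope higher than the sample average by over 3 SD, cut at about -0.22 in these data, passing the limit was not always enough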;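 further: slope of raw intensity against log time taken from 70 to 1610 s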); settings: recombinant KvBeta, 4-cyanobenzaldehyde reduction, at 10 µM, stronger effect = higher value
Sequence of Voltage-gated potassium channel subunit beta-2 (Rattus norvegicus) (P62483 whole entry, looked up): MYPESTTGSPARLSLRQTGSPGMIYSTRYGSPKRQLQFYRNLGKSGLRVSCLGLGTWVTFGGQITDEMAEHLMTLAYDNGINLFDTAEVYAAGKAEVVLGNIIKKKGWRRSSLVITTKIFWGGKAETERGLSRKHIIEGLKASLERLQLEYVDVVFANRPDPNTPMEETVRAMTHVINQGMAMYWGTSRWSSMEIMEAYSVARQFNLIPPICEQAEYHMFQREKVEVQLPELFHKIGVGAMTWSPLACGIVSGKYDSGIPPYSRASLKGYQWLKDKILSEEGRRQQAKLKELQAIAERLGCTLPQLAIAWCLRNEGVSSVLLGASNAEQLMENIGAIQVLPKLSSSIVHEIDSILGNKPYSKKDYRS

[5] = molecular target: Voltage-gated potassium channel subunit beta-2 (Rattus norvegicus) (UniProt P62483); test: enhancers of rat Kvbeta2 NADPH turnover – biochemical, NADPH fluorescence, primary screen (AID 623;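 active means NADPH fluorescence slope more negative than the mean of all samples by about 3 SD, 99.7% confidence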;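 further: fluorescence intensity change per second fitted from 20 to 320 s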); settings: Recombinant KvBeta, NADPH fluorescence decrease slope, 10 min; at 10 µM; stronger effect = lower value
[6] = molecular target: Alpha-2C adrenergic receptor (Homo sapiens) (UniProt P18825); test: compounds altering alpha2C-coupled GIRK flux – cell-based, HEK293 alpha2C/GIRK1/2, thallium flux, primary screen (AID 624;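 active means fluorescence slope after compound addition differing from the mean of all screened samples at 99.7% confidence, in either direction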;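 further: slope of fluorescence ratio to pre-addition baseline per second over 15 to 24 s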); settings: thallium flux BTC fluorescence, at 10 µM, actives lie on both sides
Sequence of Alpha-2C adrenergic receptor (Homo sapiens) (P18825 whole entry, looked up): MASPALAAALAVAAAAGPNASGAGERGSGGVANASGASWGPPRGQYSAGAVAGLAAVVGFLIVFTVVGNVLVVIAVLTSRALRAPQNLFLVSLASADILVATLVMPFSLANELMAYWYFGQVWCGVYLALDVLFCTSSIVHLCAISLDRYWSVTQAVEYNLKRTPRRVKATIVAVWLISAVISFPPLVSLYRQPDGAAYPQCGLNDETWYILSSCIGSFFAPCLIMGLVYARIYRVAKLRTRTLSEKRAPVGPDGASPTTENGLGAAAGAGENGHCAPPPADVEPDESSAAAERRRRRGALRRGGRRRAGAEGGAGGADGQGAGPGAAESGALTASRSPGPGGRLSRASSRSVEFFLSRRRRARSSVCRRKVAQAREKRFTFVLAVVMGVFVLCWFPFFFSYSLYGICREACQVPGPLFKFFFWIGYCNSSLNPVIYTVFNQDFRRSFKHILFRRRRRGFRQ

[7] = blockers of RIG-like receptor reporter activation – cell-based, Sendai virus stimulus, luciferase, 10K MLSCN set, TLR/RLR signaling modifier project, primary screen (AID 602276;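 active means inhibition at or above 50% at 10 µM; inactive means inhibition below 50%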;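 further: firefly luciferase from ISG56 promoter only with Renilla not read in this screen; 0% = Sendai virus plus DMSO and 100% = medium plus DMSO without virus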); settings: HEK293 RL24 IRF3 luciferase reporter, at 10 µM, stronger effect = higher value
[8] = TLR3 IRF3 reporter activation blockers – cell-based, poly I:C stimulus, luciferase, 10K MLSCN set, primary screen (AID 602277;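 active means inhibition of the reporter signal at or above 50%; inactive means inhibition below 50%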); settings: HEK293-TLR3 RL24 IRF3 luciferase reporter, at 10 µM, stronger effect = higher value

| Structure (SMILES) | cell count [1] | inhibition [1] | inhibition of aggregation [2] | nuclei count [2] [%] | inhibition [3] | nuclei count [3] [%] | fluorescence slope [4] | NADPH fluorescence slope [5] | slope [6] | inhibition [7] | inhibition [8] |
| --- | --- | --- | --- | --- | --- | --- | --- | --- | --- | --- | --- |
| O=C(NCc1cccs1)C1CC(c2ccccc2O)=NO1 (stereo not drawn) | 347 | 1.7% (inactive) | -11.8% (inactive) | 104 | -122% (inactive) | 108 | -0.601 (inactive) | -2.2e-05 (inactive) | 0.00342 (inactive) | 12.7% (inactive) | 67.7% (active) |
| Cc1cccc(NC(=O)c2cnc3sccn3c2=O)n1 | 613 | -1.9% (inactive) | -0.7% (inactive) | 115 | -24.4% (inactive) | 109 | -0.604 (inactive) | 5e-07 (inactive) | 0.00666 (inactive) | -25.6% (inactive) | -61.7% (inactive) |
| O=C(c1ccc(Br)cc1)N1CCN(S(=O)(=O)c2ccccc2)CC1 | 556 | -5.1% (inactive) | 3.3% (inactive) | 66.6 | -43.3% (inactive) | 106 | -0.588 (inactive) | -9.2e-07 (inactive) | 0.00631 (inactive) | -3.58% (inactive) | 20% (inactive) |
| CCOC(=O)N1CCC(NC(=O)c2ccc3c(c2)N(CC)CCS3)CC1 | 382 | -2.4% (inactive) | -22.2% (inactive) | 70.3 | -62.7% (inactive) | 114 | -0.0283 (active) | -5.8e-06 (inactive) | 0.00586 (inactive) | 12.8% (inactive) | 34.1% (inactive) |
| COc1ccc(NC(=O)c2cnc3n(c2=O)CCS3)cc1OC | 484 | -3.4% (inactive) | -15% (inactive) | 92.4 | -9.5% (inactive) | 98.8 | -0.515 (inactive) | -3.9e-05 (inactive) | 0.00659 (inactive) | -2.41% (inactive) | -20.9% (inactive) |
| COc1ccccc1C1/C(=C(/O)c2ccccc2)C(=O)C(=O)N1CC(C)C (stereo not drawn) | 430 | -3.3% (inactive) | -2% (inactive) | 112 | -43.1% (inactive) | 124 | -0.629 (inactive) | -2.2e-05 (inactive) | 0.00652 (inactive) | 11.4% (inactive) | 20.6% (inactive) |
| COc1cccc(OCCn2ccnc2)c1 | 305 | -6.6% (inactive) | 9.6% (inactive) | 82.1 | -24.7% (inactive) | 120 | -0.422 (inactive) | 2e-05 (inactive) | 0.00692 (inactive) | -8.26% (inactive) | -3.22% (inactive) |
| COc1ccc(OC)c(C2=NOC(C(=O)Nc3cc(C)nn3-c3ccccc3)C2)c1 (stereo not drawn) | 605 | 5.8% (inactive) | -4.1% (inactive) | 84.1 | 10.7% (inactive) | 107 | -0.605 (inactive) | -4.8e-05 (inactive) | 0.00657 (inactive) | 7.53% (inactive) | 19.2% (inactive) |
| CCc1c(C(=O)Nc2cc(C)ccc2OC)[nH]c(C)c1C(C)=O | 313 | -1.7% (inactive) | -4.5% (inactive) | 65.3 | 2.7% (inactive) | 76.2 | -0.424 (inactive) | 1.1e-05 (inactive) | 0.00495 (inactive) | 23.1% (inactive) | 27.6% (inactive) |
| CCOc1cc(NC(=O)c2ccccn2)c(OCC)cc1NC(=O)CC(C)C | 609 | -11.5% (inactive) | -0.3% (inactive) | 115 | -76.1% (inactive) | 119 | -0.615 (inactive) | 4.7e-06 (inactive) | 0.00499 (inactive) | -9.2% (inactive) | -24.5% (inactive) |
| C=CCn1c(COc2ccc(CC)cc2)nnc1SC/C(O)=C(\C#N)c1nc2ccccc2[nH]1 | 705 | -4.3% (inactive) | 3.6% (inactive) | 101 | -10.1% (inactive) | 108 | -0.379 (inactive) | 8.9e-06 (inactive) | 0.0031 (inactive) | 21.3% (inactive) | 14.4% (inactive) |
| CCOCCn1c(CN2CCC(Cc3ccccc3)CC2)nc2c1c(=O)n(C)c(=O)n2C | 598 | 10.6% (inactive) | 25.3% (inactive) | 84.1 | 7.1% (inactive) | 108 | -0.473 (inactive) | -2.3e-05 (inactive) | 0.00435 (inactive) | 19.8% (inactive) | 22.9% (inactive) |
| O=C(NCc1ccco1)c1c2c(nc3ccccc13)CCC2 | 301 | -1.7% (inactive) | 11.3% (inactive) | 87.3 | -7.8% (inactive) | 83.7 | -0.494 (inactive) | -5.2e-05 (inactive) | 0.00639 (inactive) | 5.99% (inactive) | 7.89% (inactive) |
| COc1ccc2[nH]c(=O)c(CN(CCO)S(=O)(=O)c3ccc4c(c3)OCCO4)cc2c1 | 539 | -7.5% (inactive) | 7.9% (inactive) | 105 | 24.9% (inactive) | 98.9 | -0.555 (inactive) | -5.3e-05 (inactive) | 0.00253 (inactive) | 9.42% (inactive) | 11.8% (inactive) |
| Cc1ccc(-c2cn3cccnc3n2)cc1NC(=O)c1ccc(Br)o1 | 420 | 4.7% (inactive) | 30.5% (inactive) | 66.8 | -274% (inactive) | 103 | -0.0541 (active) | 1.6e-06 (inactive) | 0.00595 (inactive) | -11.9% (inactive) | -53% (inactive) |
| O=C(CSc1nc2ccccc2o1)NC(=O)NCc1ccco1 | 342 | -1.8% (inactive) | -12.3% (inactive) | 94.8 | -31.1% (inactive) | 112 | -0.333 (inactive) | -3.3e-05 (inactive) | 0.00371 (inactive) | -2.31% (inactive) | 12.3% (inactive) |
| Cc1ccc(S(=O)(=O)N2CCC(C(=O)N3CCN(Cc4ccccc4)CC3)CC2)cc1 | 659 | -14% (inactive) | 19% (inactive) | 110 | -40.7% (inactive) | 106 | -0.518 (inactive) | -1.5e-05 (inactive) | 0.0064 (inactive) | 8.56% (inactive) | 16.4% (inactive) |
| CN1CCN(c2nc3c(c(=O)[nH]c(=O)n3C)n2CCOc2ccccc2)CC1 | 311 | 6.2% (inactive) | 0.9% (inactive) | 108 | -45.8% (inactive) | 116 | -0.489 (inactive) | -4.3e-05 (inactive) | 0.00596 (inactive) | 3.18% (inactive) | 27.3% (inactive) |
| O=C(c1ccco1)N1CCN(c2nc(C(F)(F)F)nc3c2nnn3Cc2ccccc2)CC1 | 534 | -2.5% (inactive) | -6.6% (inactive) | 87.1 | -10.1% (inactive) | 103 | -0.484 (inactive) | -5.9e-05 (inactive) | 0.00661 (inactive) | 3.06% (inactive) | -42% (inactive) |
| CC(C)(C)n1nnnc1CN(Cc1ccco1)Cc1cc2cc3c(cc2[nH]c1=O)OCO3 | 667 | 13.3% (inactive) | -11.2% (inactive) | 108 | -53.9% (inactive) | 130 | -0.401 (inactive) | -5.7e-05 (inactive) | 0.00513 (inactive) | 15.5% (inactive) | 16% (inactive) |
| O=c1cc(C(F)F)oc2c1ccc1ccccc12 | 398 | -4% (inactive) | 14.2% (inactive) | 94 | -244% (inactive) | 99.4 | -0.349 (inactive) | -1.6e-05 (inactive) | 0.00247 (inactive) | 9.69% (inactive) | 19.9% (inactive) |
| O=C(c1ccc(CNc2c(N3CCCC3)c(=O)c2=O)cc1)N1CCc2ccccc2C1 | 535 | 2.3% (inactive) | -13.5% (inactive) | 100 | -18.6% (inactive) | 108 | -0.614 (inactive) | 2.4e-05 (inactive) | 0.00541 (inactive) | -7.92% (inactive) | 4.25% (inactive) |
| COc1ccc(-c2nc(CCNC(=O)c3ccco3)cs2)cc1OC | 696 | -9.6% (inactive) | -8.9% (inactive) | 102 | -4% (inactive) | 114 | -0.524 (inactive) | -2.4e-05 (inactive) | 0.00779 (inactive) | 22.7% (inactive) | -5.2% (inactive) |
| CCc1nn(CC(=O)NCCCN2CCc3ccccc3C2)c(=O)c2cc3sccc3n12 | 811 | -6.4% (inactive) | 5.9% (inactive) | 138 | -64% (inactive) | 116 | -0.602 (inactive) | 9.3e-06 (inactive) | 0.00659 (inactive) | 2.67% (inactive) | 50.9% (active) |
| Cc1nnc(SCCn2c(N3CCC(Cc4ccccc4)CC3)nc3c2c(=O)[nH]c(=O)n3C)s1 | 432 | -1.1% (inactive) | -91.9% (inactive) | 79.6 | -2.5% (inactive) | 104 | -0.54 (inactive) | 3.5e-06 (inactive) | 0.00468 (inactive) | 1.88% (inactive) | 20.9% (inactive) |
| COc1ccccc1CCNC(=O)C1CCCO1 (stereo not drawn) | 665 | -8.8% (inactive) | -27.9% (inactive) | 118 | -45.2% (inactive) | 98.9 | -0.401 (inactive) | -1.9e-05 (inactive) | 0.00423 (inactive) | 0.904% (inactive) | -9.53% (inactive) |
| CCN(CCNC(=O)C1CCN(S(=O)(=O)c2cccc3cccnc23)CC1)c1ccccc1 | 614 | 5.8% (inactive) | -11% (inactive) | 112 | 2.5% (inactive) | 108 | -0.569 (inactive) | 2.5e-05 (inactive) | 0.00561 (inactive) | 11.9% (inactive) | 12.7% (inactive) |
| COc1ccc(C(=O)OCC(=O)NCc2ccco2)cc1OC | 573 | -18.9% (inactive) | -1.1% (inactive) | 107 | -12.3% (inactive) | 121 | -0.467 (inactive) | -7.7e-05 (inactive) | 0.00497 (inactive) | 17.6% (inactive) | 27.6% (inactive) |

From PubChem BioAssay
